Of roughly 8,800 targets only a part is listed; those with a hit were picked by preference. About 0.5% of all pairs of compound and target were hits.
Tests used:
Assay in all cases: log2 fold change, soluble protein after heating vs DMSO (PISA); higher = thermal stabilisation; K562 lysate, 10 uM; active = over 0.2 and 3.5 SD of the protein, either way, in both replicates (recomputed)
lapatinib = compound: CS(=O)(=O)CCNCc1ccc(-c2ccc3ncnc(Nc4ccc(OCc5cccc(F)c5)c(Cl)c4)c3c2)o1 [lapatinib]
In short: (§1)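 Pellets of K562 cells were dounce-homogenised in PBS pH 7.4 with 1 mM MgCl2, and the crude extract was held at 1 mg/mL protein for a 30 min treatment with 10 μM compound. Aliquots were heated for 3 min over 48°C-58°C and pooled before NP-40 was added to 0.5% at 4°C. The supernatant from 21,000xg for 90 min was quantified by TMTpro 16plex LC-MS/MS with channel sums equalised. Values are reported from duplicates as log-two fold change in thermal stability relative to solvent controls.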

pictilisib = compound: CS(=O)(=O)N1CCN(Cc2cc3nc(-c4cccc5[nH]ncc45)nc(N4CCOCC4)c3s2)CC1 [pictilisib]
In short: as §1

crizotinib = compound: C[C@@H](Oc1cc(-c2cnn(C3CCNCC3)c2)cnc1N)c1c(Cl)ccc(F)c1Cl [crizotinib]
In short: as §1

[1] = compound: C[C@H](C1=CC=C(C=C1)C(=O)NC2=C3C=CNC3=NC=C2)N
In short: as §1

duvelisib = compound: C[C@H](Nc1ncnc2nc[nH]c12)c1cc2cccc(Cl)c2c(=O)n1-c1ccccc1 [duvelisib]
In short: as §1

gandotinib = compound: Cc1cc(Nc2cc(CN3CCOCC3)c3nc(C)c(Cc4ccc(Cl)cc4F)n3n2)n[nH]1 [gandotinib]
In short: as §1

tozasertib = compound: Cc1cc(Nc2cc(N3CCN(C)CC3)nc(Sc3ccc(NC(=O)C4CC4)cc3)n2)n[nH]1 [tozasertib]
In short: as §1

doramapimod = compound: Cc1ccc(-n2nc(C(C)(C)C)cc2NC(=O)Nc2ccc(OCCN3CCOCC3)c3ccccc23)cc1 [doramapimod]
In short: as §1

bafetinib = compound: Cc1ccc(NC(=O)c2ccc(CN3CC[C@H](N(C)C)C3)c(C(F)(F)F)c2)cc1Nc1nccc(-c2cncnc2)n1 [bafetinib]
In short: as §1

[2] = compound: Cc1cccc(CC(=O)N2CCc3c2ccc(-c2cn(C)c4ncnc(N)c24)c3F)n1
In short: as §1

nilotinib = compound: Cc1cn(-c2cc(NC(=O)c3ccc(C)c(Nc4nccc(-c5cccnc5)n4)c3)cc(C(F)(F)F)c2)cn1 [nilotinib]
In short: as §1

[3] = compound: Cc1nc(Nc2n[nH]c3c2CN(C(=O)N[C@H](CN(C)C)c2ccccc2)C3(C)C)c2sccc2n1
In short: as §1

dasatinib = compound: Cc1nc(Nc2ncc(C(=O)Nc3c(C)cccc3Cl)s2)cc(N2CCN(CCO)CC2)n1 [dasatinib]
In short: as §1

[4] = compound: Cc1ncc(-c2ccnc(Nc3ccc(S(C)(=O)=O)cc3)n2)n1C(C)C
In short: as §1

[5] = compound: Cn1cc(-c2ccc3c(c2)CCN3C(=O)Cc2cccc(C(F)(F)F)c2)c2c(N)ncnc21
In short: as §1

quisinostat = compound: Cn1cc(CNCC2CCN(c3ncc(C(=O)NO)cn3)CC2)c2ccccc21 [quisinostat]
In short: as §1

tipifarnib = compound: Cn1cncc1[C@@](N)(c1ccc(Cl)cc1)c1ccc2c(c1)c(-c1cccc(Cl)c1)cc(=O)n2C [tipifarnib]
In short: as §1

[6] = compound: NC(=O)Nc1cc(-c2cccc(F)c2)sc1C(=O)N[C@H]1CCCNC1
In short: as §1

[7] = compound: NC(=O)c1cnc(N[C@@H]2CCCC[C@@H]2N)nc1Nc1cccc(-n2nccn2)c1
In short: as §1

[8] = compound: NC1(c2ccc(-c3nc4ccn5c(=O)[nH]nc5c4cc3-c3ccccc3)cc2)CCC1
In short: as §1

Measured: log2 fold change

POLR2M (UniProt P0CAP2)
Chain of UniProt P0CAP2 (P0CAP2 whole entry, looked up): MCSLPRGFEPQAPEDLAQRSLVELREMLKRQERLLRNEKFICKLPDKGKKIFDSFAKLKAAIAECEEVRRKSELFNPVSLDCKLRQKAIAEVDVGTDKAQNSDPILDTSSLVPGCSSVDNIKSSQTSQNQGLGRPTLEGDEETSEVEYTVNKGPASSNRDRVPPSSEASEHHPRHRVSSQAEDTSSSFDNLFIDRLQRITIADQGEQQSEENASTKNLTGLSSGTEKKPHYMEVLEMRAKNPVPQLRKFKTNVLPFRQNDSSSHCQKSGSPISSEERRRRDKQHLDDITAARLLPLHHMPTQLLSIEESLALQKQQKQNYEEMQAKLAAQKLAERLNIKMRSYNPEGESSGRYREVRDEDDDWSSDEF
inactive: lapatinib -0.034 | pictilisib -0.055 | crizotinib 0.016 | [1] -0.031 | duvelisib 0.015 | gandotinib 0.02 | tozasertib 0.185 | doramapimod 0.009 | bafetinib -0.011 | [2] 0.041 | nilotinib -0.033 | [3] -0.014 | dasatinib -0.032 | [4] 0.012 | [5] -0.056 | quisinostat -0.015 | tipifarnib 0.007 | [6] 0.012 | [7] 0.002 | [8] 0.014

PRRC2A (UniProt P48634)
Chain of UniProt P48634 (P48634 whole entry, looked up): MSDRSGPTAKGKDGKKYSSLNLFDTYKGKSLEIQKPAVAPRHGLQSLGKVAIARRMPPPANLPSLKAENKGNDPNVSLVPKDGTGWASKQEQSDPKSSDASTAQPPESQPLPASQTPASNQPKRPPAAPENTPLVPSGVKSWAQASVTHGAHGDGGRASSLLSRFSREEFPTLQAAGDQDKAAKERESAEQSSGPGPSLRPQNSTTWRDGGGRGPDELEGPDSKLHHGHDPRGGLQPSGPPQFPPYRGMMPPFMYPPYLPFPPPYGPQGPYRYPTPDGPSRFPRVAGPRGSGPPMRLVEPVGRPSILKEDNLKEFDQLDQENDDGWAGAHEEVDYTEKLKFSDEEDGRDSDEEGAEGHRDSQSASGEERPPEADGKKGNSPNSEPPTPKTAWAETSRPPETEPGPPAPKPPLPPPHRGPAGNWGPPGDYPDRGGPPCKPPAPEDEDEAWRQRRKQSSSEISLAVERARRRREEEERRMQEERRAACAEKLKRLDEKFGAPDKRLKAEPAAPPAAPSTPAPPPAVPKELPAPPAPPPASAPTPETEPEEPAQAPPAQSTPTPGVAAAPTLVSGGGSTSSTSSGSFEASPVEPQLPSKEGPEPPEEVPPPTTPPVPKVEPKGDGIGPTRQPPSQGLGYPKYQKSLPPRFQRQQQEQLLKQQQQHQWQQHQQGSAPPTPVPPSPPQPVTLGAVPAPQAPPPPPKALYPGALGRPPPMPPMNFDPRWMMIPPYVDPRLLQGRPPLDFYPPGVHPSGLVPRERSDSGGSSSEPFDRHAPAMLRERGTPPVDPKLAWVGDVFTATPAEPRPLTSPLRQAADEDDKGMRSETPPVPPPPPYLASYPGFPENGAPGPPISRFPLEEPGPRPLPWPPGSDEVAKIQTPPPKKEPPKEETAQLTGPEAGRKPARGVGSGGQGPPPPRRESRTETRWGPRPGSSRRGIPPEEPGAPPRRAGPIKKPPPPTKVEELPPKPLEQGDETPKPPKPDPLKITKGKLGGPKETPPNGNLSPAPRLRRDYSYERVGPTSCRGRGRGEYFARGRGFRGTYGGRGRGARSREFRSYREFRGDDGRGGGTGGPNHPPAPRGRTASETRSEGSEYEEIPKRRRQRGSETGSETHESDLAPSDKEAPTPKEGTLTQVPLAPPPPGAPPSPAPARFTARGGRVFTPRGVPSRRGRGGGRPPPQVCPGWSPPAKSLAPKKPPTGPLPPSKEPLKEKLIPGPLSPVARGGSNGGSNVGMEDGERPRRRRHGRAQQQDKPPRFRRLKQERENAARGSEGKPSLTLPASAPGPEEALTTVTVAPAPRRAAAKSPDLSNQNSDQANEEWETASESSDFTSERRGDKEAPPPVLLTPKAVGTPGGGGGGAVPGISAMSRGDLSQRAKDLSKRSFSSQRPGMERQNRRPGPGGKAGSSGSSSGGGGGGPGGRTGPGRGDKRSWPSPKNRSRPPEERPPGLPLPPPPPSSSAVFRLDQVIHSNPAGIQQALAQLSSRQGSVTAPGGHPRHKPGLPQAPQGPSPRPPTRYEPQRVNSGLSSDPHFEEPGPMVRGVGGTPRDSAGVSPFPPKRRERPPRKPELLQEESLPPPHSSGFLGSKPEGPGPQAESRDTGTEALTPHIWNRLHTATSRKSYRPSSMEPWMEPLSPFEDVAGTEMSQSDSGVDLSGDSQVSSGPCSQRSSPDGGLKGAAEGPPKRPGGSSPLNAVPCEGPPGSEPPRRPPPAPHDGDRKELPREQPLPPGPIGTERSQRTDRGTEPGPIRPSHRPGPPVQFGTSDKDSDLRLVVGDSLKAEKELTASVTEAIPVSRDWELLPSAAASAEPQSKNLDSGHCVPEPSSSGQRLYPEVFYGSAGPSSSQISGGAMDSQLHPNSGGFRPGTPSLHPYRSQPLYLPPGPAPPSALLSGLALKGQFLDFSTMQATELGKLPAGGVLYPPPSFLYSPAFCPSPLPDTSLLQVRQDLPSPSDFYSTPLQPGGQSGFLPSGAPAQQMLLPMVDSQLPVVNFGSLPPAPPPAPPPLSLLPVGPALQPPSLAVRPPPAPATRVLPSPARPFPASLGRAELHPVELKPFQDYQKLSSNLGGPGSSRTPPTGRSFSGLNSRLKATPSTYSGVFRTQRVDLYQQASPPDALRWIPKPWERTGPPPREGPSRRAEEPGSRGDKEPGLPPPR
inactive: lapatinib -0.02 | pictilisib -0.017 | crizotinib 0.06 | [1] 0.011 | duvelisib -0.001 | gandotinib 0.007 | tozasertib -0.013 | doramapimod -0.073 | bafetinib 0.031 | [2] -0.058 | nilotinib -0.044 | [3] 0.01 | dasatinib 0.004 | [4] 0.002 | [5] -0.003 | quisinostat 0.015 | tipifarnib -0.036 | [6] 0.059 | [7] -0.011 | [8] 0.02

PMPCA (UniProt Q10713)
Chain of UniProt Q10713 (Q10713 whole entry, looked up): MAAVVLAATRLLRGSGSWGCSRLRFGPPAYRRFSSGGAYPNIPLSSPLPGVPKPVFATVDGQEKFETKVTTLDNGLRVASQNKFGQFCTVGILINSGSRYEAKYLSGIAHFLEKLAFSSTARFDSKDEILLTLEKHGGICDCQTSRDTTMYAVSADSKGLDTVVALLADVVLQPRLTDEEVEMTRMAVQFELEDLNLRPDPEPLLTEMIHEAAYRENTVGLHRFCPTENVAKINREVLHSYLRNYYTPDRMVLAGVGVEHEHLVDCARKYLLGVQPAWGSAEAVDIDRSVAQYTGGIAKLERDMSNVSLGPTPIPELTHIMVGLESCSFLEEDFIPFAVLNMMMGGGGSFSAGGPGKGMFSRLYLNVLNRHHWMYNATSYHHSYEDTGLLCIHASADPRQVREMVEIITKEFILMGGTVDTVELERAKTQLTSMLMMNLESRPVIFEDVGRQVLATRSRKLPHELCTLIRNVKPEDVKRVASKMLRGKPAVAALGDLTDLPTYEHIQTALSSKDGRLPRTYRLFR
inactive: lapatinib -0.02 | pictilisib -0.043 | crizotinib -0.048 | [1] -0.053 | duvelisib 0.053 | gandotinib -0.004 | tozasertib 0.016 | doramapimod 0.079 | bafetinib 0.046 | [2] 0.025 | nilotinib 0.005 | [3] 0.052 | [4] 0 | [5] -0.017 | quisinostat -0.041 | tipifarnib 0.187 | [6] -0.013 | [7] -0.009 | [8] 0.003
active: dasatinib 0.672

PLIN2 (UniProt Q99541)
Chain of UniProt Q99541 (Q99541 whole entry, looked up): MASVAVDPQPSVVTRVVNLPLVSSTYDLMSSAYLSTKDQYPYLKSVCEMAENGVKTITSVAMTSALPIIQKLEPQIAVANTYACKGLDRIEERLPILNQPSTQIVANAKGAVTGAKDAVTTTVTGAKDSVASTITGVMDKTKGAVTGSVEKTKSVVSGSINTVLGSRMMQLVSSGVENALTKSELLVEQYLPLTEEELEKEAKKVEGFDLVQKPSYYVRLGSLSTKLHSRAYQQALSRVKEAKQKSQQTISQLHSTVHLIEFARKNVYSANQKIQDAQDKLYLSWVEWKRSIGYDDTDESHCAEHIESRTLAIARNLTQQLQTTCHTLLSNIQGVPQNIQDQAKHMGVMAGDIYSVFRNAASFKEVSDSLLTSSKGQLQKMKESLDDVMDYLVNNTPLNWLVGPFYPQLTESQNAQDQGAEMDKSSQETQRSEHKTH
active: gandotinib -0.254
inactive: lapatinib -0.009 | pictilisib -0.041 | crizotinib -0.038 | [1] 0.023 | duvelisib 0.014 | tozasertib 0.096 | doramapimod -0.003 | bafetinib -0.067 | [2] 0.011 | nilotinib 0.088 | [3] -0.012 | dasatinib -0.092 | [4] 0 | [5] 0.008 | quisinostat -0.031 | tipifarnib -0.153 | [6] 0.038 | [7] -0.003 | [8] -0.018

PYCR2 (UniProt Q96C36)
Chain of UniProt Q96C36 (Q96C36 whole entry, looked up): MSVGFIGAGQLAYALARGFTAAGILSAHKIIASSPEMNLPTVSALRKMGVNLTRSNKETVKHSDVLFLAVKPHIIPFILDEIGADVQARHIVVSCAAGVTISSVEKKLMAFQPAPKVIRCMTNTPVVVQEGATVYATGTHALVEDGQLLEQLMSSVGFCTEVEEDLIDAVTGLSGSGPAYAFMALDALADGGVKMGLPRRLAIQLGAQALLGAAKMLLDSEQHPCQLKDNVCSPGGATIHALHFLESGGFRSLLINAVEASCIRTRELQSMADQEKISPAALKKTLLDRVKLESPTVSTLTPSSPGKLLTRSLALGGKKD
inactive: lapatinib -0.029 | pictilisib -0.021 | crizotinib 0.026 | [1] 0.021 | duvelisib -0.004 | gandotinib 0.01 | tozasertib 0.001 | doramapimod -0.012 | bafetinib 0.034 | [2] -0.01 | nilotinib 0.03 | [3] -0.027 | dasatinib 0.011 | [4] -0.007 | [5] -0.005 | quisinostat 0.073 | tipifarnib -0.015 | [6] -0.021 | [7] 0.007 | [8] 0.018

PLA2G4B isoform 6 (UniProt P0C869)
inactive: lapatinib -0.001 | pictilisib -0.032 | crizotinib -0.49 | [1] -0.015 | duvelisib -0.038 | gandotinib 0.069 | tozasertib -0.009 | doramapimod 0 | bafetinib -0.133 | [2] 0.086 | nilotinib -0.177 | [3] 0.259 | dasatinib -0.1 | [4] -0.326 | [5] -0.047 | tipifarnib 0.022 | [6] 0.158 | [7] 0.006 | [8] -0.073
active: quisinostat -0.671

PRIM1 (UniProt P49642)
Chain of UniProt P49642 (P49642 whole entry, looked up): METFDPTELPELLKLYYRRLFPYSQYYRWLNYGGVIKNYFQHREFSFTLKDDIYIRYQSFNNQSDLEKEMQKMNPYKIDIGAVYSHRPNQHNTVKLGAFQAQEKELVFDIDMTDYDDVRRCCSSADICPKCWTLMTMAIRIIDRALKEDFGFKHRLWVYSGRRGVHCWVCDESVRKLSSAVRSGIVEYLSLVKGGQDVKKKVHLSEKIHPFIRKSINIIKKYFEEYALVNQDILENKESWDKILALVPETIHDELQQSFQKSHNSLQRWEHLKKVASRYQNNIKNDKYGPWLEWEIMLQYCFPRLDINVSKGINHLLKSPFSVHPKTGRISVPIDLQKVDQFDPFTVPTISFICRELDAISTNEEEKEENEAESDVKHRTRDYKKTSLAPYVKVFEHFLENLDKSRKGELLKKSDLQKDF
inactive: lapatinib -0.02 | pictilisib 0.023 | crizotinib -0.064 | [1] 0.024 | duvelisib 0.004 | gandotinib -0.099 | tozasertib 0.027 | doramapimod -0.022 | bafetinib -0.077 | [2] 0.007 | nilotinib 0 | [3] -0.011 | dasatinib -0.05 | [4] -0.006 | [5] 0.019 | quisinostat 0.014 | tipifarnib -0.022 | [6] 0.028 | [7] 0.001 | [8] -0.031

PTS (UniProt Q03393)
Chain of UniProt Q03393 (Q03393 whole entry, looked up): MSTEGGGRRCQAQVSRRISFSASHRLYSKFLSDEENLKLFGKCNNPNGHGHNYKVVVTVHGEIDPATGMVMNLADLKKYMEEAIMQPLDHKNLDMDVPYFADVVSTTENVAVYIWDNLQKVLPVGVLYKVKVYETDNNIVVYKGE
inactive: lapatinib -0.018 | pictilisib 0.008 | crizotinib 0.051 | [1] -0.024 | duvelisib 0.051 | gandotinib -0.039 | tozasertib 0.031 | doramapimod -0.069 | bafetinib 0 | [2] 0.05 | nilotinib 0.172 | [3] 0.024 | dasatinib 0 | [4] -0.018 | [5] 0.082 | quisinostat -0.083 | tipifarnib 0.112 | [6] 0.126 | [7] 0.006 | [8] -0.077
